Holding throughout (assay): MAPPIT interaction score (arbitrary units); higher = stronger binary interaction signal, active = hit call of the paper
One assay deals with Sod3.
The target in the next assay is Snapin. Conditions: MAPPIT configuration: N-N; pair source set: Lit-BM-16.
Another assay deals with Su(var)2-10. Conditions: MAPPIT configuration: N-N; pair source set: DPIM.
The target in another assay is Ssrp. Conditions: MAPPIT configuration: N-C; pair source set: Lit-BM-16.

Unmarked numbers belong to inactive results.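 The calls were made as follows: active = MAPPIT score above the 99th percentile of random reference set scores in the same batch; inactive = at or below it.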
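Also: HEK293T cells with Epo stimulation, STAT-responsive firefly luciferase reporter, fold induction versus unstimulated cells divided by the larger fold induction of two negative controls lacking either bait or prey.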

B1: shv (protein)
chain: MQLIKCLVIIQLSLLLVEESFAGRDFYKILNVKKNANTNEVKKAYRRLAKELHPDKNKDDPDASTKFQDLGAAYEVLSNPDKRKTYDRCGEECLKKEGMMDHGGDPFSSFFGDFGFHFGGDGQQQDAPRGADIVMDLYVSLEELYSGNFVEIVRNKPVTKPASGTRKCNCRQEMVTRNLGPGRFQMIQQTVCDECPNVKLVNEERTLEIEVEQGMVDGQETRFVAEGEPHIDGEPGDLIVRVQQMPHPRFLRKNDDLYTNVTISLQDALVGFSMEIKHLDGHLVPVTREKVTWPGARIRKKGEGMPNFENNNLTGNLYITFDVEFPKKDLTEEDKEALKKILDQSSINRIYNGL
Turning to B1, in the assay with Sod3 (MAPPIT configuration: N-N, pair source set: Curagen_high_conf), the MAPPIT interaction score is 0.367.

B2: Dysb (protein)
chain: MFGNLKKKLSSAIQEGLVISENLQQQYRQRVSSGNSGSSQASGITTPISPLGLNESLSSSRSSSLSLSAPFQLTDGVPSHLNVAAGCSLLAKYEDDWQQIHGANEKNAEKAAQIANQISGIQDQASHQHRIMSELNSSLAGIPTLIAQLQNSSQVLNSLEEMGKQLEIELEKLEDLREECELQEFILEQQFQLSRHKQKKLNELEQYRQQIAQKHQSKIKDQEQTLLKLQRERQAVFDDAFREDMEEYKQRGQLTKIQTTSNKLALEEVVLEANEVETKDALEQFLNG
Consider B2, for which, in the assay with Snapin, the MAPPIT interaction score is 3.8 (active).

B3: noc (protein)
chain: MVVLEGGGGVVTIGNNQYLQPDYLAPLPTTMDAKKSPLALLAQTCSQIGADSSAVKPLLAMDKNKTKPGACSSSSNSSSSSGSAEISAAKSPSGQAKSPKSSTPISSTATSASLSNTSTGEIKLAFKPYETNVLSHQNQNSFKSSSSLDAEPTRPSSKNSSSAQERVPSRSKSNATPTDGGKAEISAHDSSSSRKTVSPSGSSQRGASPIVRSGMEVLNNANGTAQHPKEMSSMAAAAAAAAAAYKAAGPYGLNPLSALCCPPGMEQHANPAFRPPFAGGFSHHHAAMLAVAANGGYPGGAPGGGPAGQPNPYISYQRIKTPAGGEAIVPVCKDPYCQGCPYSAHTQQMLMGAPCPAGCTQCEHQKYGLAMASAAGLPPAHPYSQAAAAAAANAAAARSAPYVCSWVVGDAYCGKRFQTSDELFSHLRTHTGNLSDPAAAAAALAQSQAQSLLGTLFPPSALRAGYPTPPLSPMSAAAAAARYHPYAKPPPGALAGGPSPFGAAGAFNPAAAAAAAALGPYYSPYAMYGQRMGAAHQ
As to B3, in the assay with Sod3 (MAPPIT configuration: N-N, pair source set: Lit-BS-16), the MAPPIT interaction score is 0.758.

B4: Calr (protein)
chain: MMWCKTVIVLLATVGFISAEVYLKENFDNENWEDTWIYSKHPGKEFGKFVLTPGTFYNDAEADKGIQTSQDARFYAASRKFDGFSNEDKPLVVQFSVKHEQNIDCGGGYVKLFDCSLDQTDMHGESPYEIMFGPDICGPGTKKVHVIFSYKGKNHLISKDIRCKDDVYTHFYTLIVRPDNTYEVLIDNEKVESGNLEDDWDFLAPKKIKDPTATKPEDWDDRATIPDPDDKKPEDWDKPEHIPDPDATKPEDWDDEMDGEWEPPMIDNPEFKGEWQPKQLDNPNYKGAWEHPEIANPEYVPDDKLYLRKEICTLGFDLWQVKSGTIFDNVLITDDVELAAKAAAEVKNTQAGEKKMKEAQDEVQRKKDEEEAKKASDKDDEDEDDDDEEKDDESKQDKDQSEHDEL
For the molecule B4, the MAPPIT interaction score with Su(var)2-10 is 1.1.

B5: Drs (protein)
chain: MMQIKYLFALFAVLMLVVLGANEADADCLSGRYKGPCAVWDNETCRRVCKEEGRSSGHCSPSLKCWCEGC
Consider B5, for which the MAPPIT interaction score with Sod3 (MAPPIT configuration: N-C, pair source set: screen_4) was 1.45.

B6: dre4 (protein)
chain: MSSFVLDKEAFVRRVKRLYTEWRAPSIGHDDALRNLDCIMSIVGVEEDVMYSKSMALQLWLLGYELTDTISVFCSDAVYFLTSKKKIEFLKQTQNITEEGFPEINLLVRDRTDKDQGNFEKLIKALQNSKKGKRLGVFAKDAYPGEFSEAWKKSLTASKFEHVDISTIIAYLMCPKDESEINNIRKASLVSMDIFNKYLKDEIMDIIDSDRKVKHNKLSDGCEAAIGEKKYTSGLDPRLLDMAYPPIIQSGGAYSLKFSAVADKNPLHFGVIVCSLGARYKSYCSNISRTFLVNPTEAMQENYTFLVSVQEEILKLLVPGTKLCDVYEKTLDFVKKEKPSMVDNLPKSFGFAMGLEFRENSIVIGPKCQALLKKNMVFNLHVGISNLTNPEATDKEGKNYALFIGDTVLVGEQSPASVMTPSKKKIKNVGIFIKDDSDEEDVDDKKTAKEDQGTEILGRSKRNAVLESKLRNEINTEEKRKEHQRELAQQLNERAKDRLARQGNSKEVEKVRKNTVSYKSISQMPREPEVKELKLYVDKKYETVIMPVFGIQVPFHISTIKNISQSVEGEYTYLRINFFHPGATMGRNEGGLYPQPEATFVKEVTYRSSNVKEHGEVGAPSANLNNAFRLIKEVQKRFKTREAEEREKEDLVKQDTLILSQNKGNPKLKDLYIRPNIVTKRMTGSLEAHSNGFRYISVRGDKVDILYNNIKSAFFQPCDGEMIILLHFHLKYAIMFGKKKHVDVQFYTEVGEITTDLGKHQHMHDRDDLAAEQAERELRHKLKTAFKSFCEKVETMTKSVVEFDTPFRELGFPGAPFRSTVTLQPTSGSLVNLTEWPPFVITLDDVELVHFERVQFHLRNFDMIFVFKEYNKKVAMVNAIPMNMLDHVKEWLNSCDIRYSEGVQSLNWQKIMKTITDDPEGFFEQGGWTFLDPESGSEGENETAESEEDEAYNPTDAESDEESDEDSEYSEASEDSEESDEDLGSDEESGKDWSDLEREAAEEDRNHDYAADDKPRNGKFDSKKHGKSSKHSPSKSSKDKYNSRDKHHSSSSSGNKSSSKDKDRKRSRDDSRDNGHKSKKSRH
As to B6, the MAPPIT interaction score with Ssrp is 0.759.

(Values after the supplement of paper PMC10105736.)
